From the supplement of paper PMC8728848
The entries come from a sample that favours the strongest signals as a whole.

How the values were obtained:
Assay in all cases: glycan array binding signal (z-score within array); higher = stronger binding
Conditions in all cases: glycan notation: IUPAC condensed, linker removed
[1] = target: Fuc(a1-2)Gal(b1-4)GlcNAc(b1-3)Gal(b1-4)GlcNAc(b1-2)Man(a1-3)[Fuc(a1-2)Gal(b1-4)GlcNAc(b1-3)Gal(b1-4)GlcNAc(b1-2)Man(a1-6)]Man(b1-4)GlcNAc(b1-4)GlcNAc
Outline: (§1)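 Arrays were curated from the Consortium for Functional Glycomics database, 3228 in total, and kept only where the protein sequence was available. Binding is expressed as a within-array Z-score. This score was averaged across arrays of the same protein sequence at different concentrations or buffers and across linkers, and negative values can be read as non-binding.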

[2] = target: Fuc(a1-2)Gal3S(b1-4)GlcNAc
Outline: as §1

[3] = target: Fuc(a1-2)Gal6S(b1-3)GlcNAc6S
Outline: as §1

[4] = target: Fuc(a1-2)[GalNAc(a1-3)]Gal(b1-3)GlcNAc(b1-6)GalNAc
Outline: as §1

[5] = target: Fuc(a1-3)[Gal(b1-4)]GlcNAc(b1-6)[Gal(b1-3)GlcNAc(b1-3)]Gal(b1-4)Glc
Outline: as §1

[6] = target: Fuc(a1-3)[Gal(b1-4)]GlcNAc6S
Outline: as §1

[7] = target: Gal(a1-3)Gal(b1-3)GlcNAc(b1-6)GalNAc
Outline: as §1

[8] = target: Gal(a1-3)Gal(b1-4)GlcNAc(b1-3)GalNAc
Outline: as §1

Gal(b1-3)GlcNAc(b1-2)Man = target: Gal(b1-3)GlcNAc(b1-2)Man
Outline: as §1

[9] = target: Gal(b1-3)GlcNAc(b1-6)Gal(b1-4)GlcNAc
Outline: as §1

Gal(b1-3)GlcNAc6S = target: Gal(b1-3)GlcNAc6S
Outline: as §1

[10] = target: Gal(b1-3)[Neu5Ac(a2-6)]GalNAc
Outline: as §1

Gal(b1-4)Glc6S = target: Gal(b1-4)Glc6S
Outline: as §1

Gal(b1-4)GlcNAc(b1-2)Man = target: Gal(b1-4)GlcNAc(b1-2)Man
Outline: as §1

[11] = target: Gal(b1-4)GlcNAc(b1-2)[Gal(b1-4)GlcNAc(b1-6)]Man(a1-6)[GlcNAc(b1-4)][Gal(b1-4)GlcNAc(b1-2)Man(a1-3)]Man(b1-4)GlcNAc(b1-4)GlcNAc
Outline: as §1

[12] = target: Gal(b1-4)GlcNAc(b1-3)Gal(b1-3)GalNAc
Outline: as §1

[13] = target: Gal(b1-4)GlcNAc(b1-3)Gal(b1-4)GlcNAc(b1-3)Gal(b1-4)GlcNAc(b1-3)Gal(b1-4)GlcNAc(b1-2)Man(a1-3)[Gal(b1-4)GlcNAc(b1-3)Gal(b1-4)GlcNAc(b1-3)Gal(b1-4)GlcNAc(b1-3)Gal(b1-4)GlcNAc(b1-2)Man(a1-6)]Man(b1-4)GlcNAc(b1-4)[Fuc(a1-6)]GlcNAc
Outline: as §1

[14] = target: Gal3S(b1-4)[Fuc(a1-3)]Glc6S
Outline: as §1

[15] = target: Gal3S(b1-4)[Fuc(a1-3)]GlcNAc6S
Outline: as §1

Gal4S6S(b1-4)GlcNAc = target: Gal4S6S(b1-4)GlcNAc
Outline: as §1

Gal6S(b1-3)GlcNAc6S = target: Gal6S(b1-3)GlcNAc6S
Outline: as §1

[16] = target: GalNAc3S(b1-4)[Fuc(a1-3)]GlcNAc
Outline: as §1

GalNAc4S6S(b1-4)GlcNAc = target: GalNAc4S6S(b1-4)GlcNAc
Outline: as §1

Glc(a1-4)Glc = target: Glc(a1-4)Glc
Outline: as §1

Glc(b1-6)Glc = target: Glc(b1-6)Glc
Outline: as §1

GlcA(b1-3)Gal = target: GlcA(b1-3)Gal
Outline: as §1

[17] = target: GlcNAc(a1-4)Gal(b1-4)GalNAc
Outline: as §1

[18] = target: GlcNAc6S(b1-3)Gal(b1-4)GlcNAc
Outline: as §1

Kdn(a2-6)Gal(b1-4)GlcNAc = target: Kdn(a2-6)Gal(b1-4)GlcNAc
Outline: as §1

[19] = target: Man(a1-2)Man(a1-2)Man(a1-6)[Man(a1-3)]Man
Outline: as §1

[20] = target: Man(a1-2)Man(a1-3)[Man(a1-2)Man(a1-6)]Man(a1-6)[Man(a1-2)Man(a1-2)Man(a1-3)]Man
Outline: as §1

[21] = target: Man(a1-2)Man(a1-6)[Man(a1-3)]Man(a1-6)[Man(a1-2)Man(a1-2)Man(a1-3)]Man(b1-4)GlcNAc(b1-4)GlcNAc
Outline: as §1

[22] = target: Man(a1-3)[Man(a1-6)]Man(a1-6)[Man(a1-3)]Man(b1-4)GlcNAc(b1-4)GlcNAc
Outline: as §1

[23] = target: Man(a1-3)[Man(a1-6)]Man(b1-4)GlcNAc(b1-4)GlcNAc
Outline: as §1

[24] = target: Neu5Ac(a2-3)Gal(b1-3)GlcNAc(b1-2)Man
Outline: as §1

[25] = target: Neu5Ac(a2-3)Gal(b1-3)[GlcNAc(b1-6)]GalNAc
Outline: as §1

[26] = target: Neu5Ac(a2-3)Gal(b1-3)]Neu5Ac(a2-3)Gal(b1-4)]GlcNAc
Outline: as §1

[27] = target: Neu5Ac(a2-3)Gal(b1-4)GlcNAc(b1-3)Gal(b1-4)GlcNAc(b1-3)Gal(b1-4)GlcNAc
Outline: as §1

[28] = target: Neu5Ac(a2-3)Gal(b1-4)GlcNAc(b1-6)GalNAc
Outline: as §1

Neu5Ac(a2-3)GalNAc = target: Neu5Ac(a2-3)GalNAc
Outline: as §1

[29] = target: Neu5Ac(a2-6)Gal(b1-4)GlcNAc(b1-2)Man(a1-6)[Man(a1-3)]Man(b1-4)GlcNAc(b1-4)GlcNAc
Outline: as §1

[30] = target: Neu5Ac(a2-6)Gal(b1-4)GlcNAc(b1-3)Gal(b1-3)GlcNAc
Outline: as §1

[31] = target: Neu5Ac(a2-6)Gal(b1-4)GlcNAc(b1-3)Gal(b1-4)GlcNAc(b1-3)Gal(b1-4)GlcNAc
Outline: as §1

[32] = target: Neu5Ac(a2-6)Gal(b1-4)GlcNAc(b1-3)Gal(b1-4)GlcNAc(b1-3)GalNAc
Outline: as §1

[33] = target: Neu5Ac(a2-6)Gal(b1-4)GlcNAc(b1-3)GalNAc
Outline: as §1

[34] = target: Neu5Ac(a2-6)Gal(b1-4)GlcNAc(b1-6)[Gal(b1-3)GlcNAc(b1-3)]Gal(b1-4)Glc
Outline: as §1

[35] = target: Neu5Ac(a2-6)GalNAc(b1-4)GlcNAc
Outline: as §1

[36] = target: Neu5Ac(a2-8)Neu5Ac(a2-3)Gal(b1-3)GalNAc(b1-4)[Neu5Ac(a2-3)]Gal(b1-4)Glc
Outline: as §1

[37] = target: Neu5Ac(a2-8)Neu5Ac(a2-3)[GalNAc(b1-4)]Gal(b1-4)Glc
Outline: as §1

[38] = target: Neu5Ac(a2-8)Neu5Ac(a2-8)Neu5Ac
Outline: as §1

Neu5Gc(a2-6)GalNAc = target: Neu5Gc(a2-6)GalNAc
Outline: as §1

B1: PhypaEULS3 (Physcomitrella patens) (protein)
chain: MLPVRLHCKADPNFNLAAVPGQGPVMVPFSPNDDFQVWYKDVTMSTRVKDETGSSAFSLINKATGQALRHAPEDLAQCLLADYDSNALDQTVLWTMSEDMGQGYCCIRLASQITRNLDVFRGDKKSGGVKEGSPVITFAWKKQDNQIWKMITAILEQKLISEEDLNSAVDHHHHHH
B1 was tested, and the “glycan array binding signal (z-score)” value [1] was 0.946, the “glycan array binding signal (z-score)” value [2] was -0.262 and the “glycan array binding signal (z-score)” value [3] was 3.08. The “glycan array binding signal (z-score)” value [4] was 0.713, the “glycan array binding signal (z-score)” value [5] was 2.22 and the “glycan array binding signal (z-score)” value [6] was -0.239. For the same binder, the “glycan array binding signal (z-score)” value [7] was 0.611, the “glycan array binding signal (z-score)” value [8] was 3.21 and the “glycan array binding signal (z-score)” value (Gal(b1-3)GlcNAc(b1-2)Man) was 0.702. The “glycan array binding signal (z-score)” value [9] was 1.01, the “glycan array binding signal (z-score)” value (Gal(b1-3)GlcNAc6S) was 1.42 and the “glycan array binding signal (z-score)” value [10] was -0.203. For the same binder, the “glycan array binding signal (z-score)” value (Gal(b1-4)Glc6S) was 0.095, the “glycan array binding signal (z-score)” value (Gal(b1-4)GlcNAc(b1-2)Man) was 1.11 and the “glycan array binding signal (z-score)” value [11] was -0.969. For the same binder, the “glycan array binding signal (z-score)” value [12] was 2.27, the “glycan array binding signal (z-score)” value [13] was -0.557 and the “glycan array binding signal (z-score)” value [14] was 0.258. For the same binder, the “glycan array binding signal (z-score)” value [15] was 2.66, the “glycan array binding signal (z-score)” value (Gal4S6S(b1-4)GlcNAc) was -0.245 and the “glycan array binding signal (z-score)” value (Gal6S(b1-3)GlcNAc6S) was 4.14. The “glycan array binding signal (z-score)” value [16] was -0.804, the “glycan array binding signal (z-score)” value (GalNAc4S6S(b1-4)GlcNAc) was 2.6 and the “glycan array binding signal (z-score)” value (Glc(a1-4)Glc) was -0.811. The “glycan array binding signal (z-score)” value (Glc(b1-6)Glc) was -1.38, the “glycan array binding signal (z-score)” value (GlcA(b1-3)Gal) was -1.49 and the “glycan array binding signal (z-score)” value [17] was -1.15. For the same binder, the “glycan array binding signal (z-score)” value [18] was 1.26, the “glycan array binding signal (z-score)” value (Kdn(a2-6)Gal(b1-4)GlcNAc) was 0.671 and the “glycan array binding signal (z-score)” value [19] was 0.733. The “glycan array binding signal (z-score)” value [20] was -0.367, the “glycan array binding signal (z-score)” value [21] was 2.25 and the “glycan array binding signal (z-score)” value [22] was -0.185. For the same binder, the “glycan array binding signal (z-score)” value [23] was 0.192, the “glycan array binding signal (z-score)” value [24] was -0.422 and the “glycan array binding signal (z-score)” value [25] was 3.83. For the same binder, the “glycan array binding signal (z-score)” value [26] was 0.062, the “glycan array binding signal (z-score)” value [27] was 0.343 and the “glycan array binding signal (z-score)” value [28] was 2.29. The “glycan array binding signal (z-score)” value (Neu5Ac(a2-3)GalNAc) was -0.098, the “glycan array binding signal (z-score)” value [29] was -0.347 and the “glycan array binding signal (z-score)” value [30] was 0.4. For the same binder, the “glycan array binding signal (z-score)” value [31] was 0.398, the “glycan array binding signal (z-score)” value [32] was 0.528 and the “glycan array binding signal (z-score)” value [33] was 0.678. For the same binder, the “glycan array binding signal (z-score)” value [34] was 0.339, the “glycan array binding signal (z-score)” value [35] was 0.235 and the “glycan array binding signal (z-score)” value [36] was -0.561. The “glycan array binding signal (z-score)” value [37] was -0.005, the “glycan array binding signal (z-score)” value [38] was -0.561 and the “glycan array binding signal (z-score)” value (Neu5Gc(a2-6)GalNAc) was 2.46.
